Bioassay records (PubChem BioAssay)
Tg IFNy HTS – inhibitors of Toxoplasma gondii growth with IFN-gamma | Toxoplasma gondii growth in IFN-gamma-treated host cells; stronger effect = lower value | activity change, negative = inhibition, % (concentration not given with the values) | actives 3.8% (n = 69,000) | AID 1259416; in the data active = activity change below about -70%, passing the limit was not always enough;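 also: host cells are HeLa cells infected with Toxoplasma gondii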
Each line names hits and unclear results; the compound was inactive in the other large screens. This is one part of a sample in which hits are shown more often than they occur.

CCN1c2cc(C)ccc2-n2cccc2C12CCN(C(=O)Nc1cc(C)ccc1C)CC2	none
Cc1ccc(CC(=O)N2CCn3cc(Cn4cncn4)nc3C2)cc1	Tg IFNy HTS -74
C#C[C@]1(OC(C)=O)CCC2C3CCC4=C/C(=N/O)CCC4C3CC[C@@]21CC (some centres undefined)	Tg IFNy HTS -78
Cc1oc(-c2ccc(C(=O)NCc3cccc(F)c3)cc2)nc1CN1CCN(c2ccccc2)CC1	none
O=C(NCc1cccnc1)c1ccccc1NS(=O)(=O)c1cccs1	none
COc1ccc(C(NC(=O)c2c(O)cccc2O)c2ccncc2)cc1 (centres undefined)	none
Cc1c(Cc2c(Cl)cccc2Cl)c(=O)oc2cc(O)ccc12	Tg IFNy HTS -70.8
CC1CCN(S(=O)(=O)c2ccc3c(c2)CCC(=O)N3CC(=O)Nc2cccc(Cl)c2)CC1	Tg IFNy HTS -87.0
Cc1cn(CCNc2nccc(C3CCCC3)n2)nn1	none
COC1C(O)C(CO)OC1n1cnc2c(NC3CCCCC3)ncnc21 (centres undefined)	none
CCn1c(C2CCCN(C(=O)CC3=CCNCC3)C2)nn(C)c1=O (centres undefined)	none
Cc1ccc(CC(=O)Nc2ccc(-c3nc(Cn4cccn4)c(C)o3)cc2)cc1	none
O=C(c1ccccc1Br)N1CCc2c([nH]c3ccccc23)C1c1ccc(Cl)cc1 (centres undefined)	none
Cc1ncc(-c2onc(C)c2C)c(C2CCCCN2C(=O)c2snnc2C)n1 (centres undefined)	none
Cc1ncsc1C(=O)NC(Cc1cc(=O)[nH]c(-c2ccccn2)n1)c1ccc(F)cc1 (centres undefined)	none
CCc1c(C(=O)NC(C)c2ncnn2CC)csc1C (centres undefined)	none
CCOc1ccc(Nc2nc(-c3ccc(OC)cc3)nc3ccccc23)cc1	none
Cc1cc(-c2ccc(=O)n(C3CCN(C(=O)C4CCC4)CC3)n2)c(C)o1	none
CCOc1ccc(Nc2nc3ccccc3nc2Nc2ccc(OCC)cc2)cc1	Tg IFNy HTS -100
CC(C)(Oc1ccc(Cl)cc1)C(=O)OCCOC(=O)c1cccnc1	none
N#Cc1c(NC(=O)C2CC(c3cccc(Br)c3)=NO2)sc2c1CCC2 (centres undefined)	none
CC(=O)c1cccc(NC(=O)N2CCC(C(=O)c3cccc(C(F)(F)F)c3)CC2)c1	none
CC(=O)c1cc(C(=O)NCCCN2CCCc3ccccc32)cs1	none
Cc1nc(C)c(C(=O)N2CCc3cc(-c4csc(C5CC5)n4)ccc32)s1	Tg IFNy HTS -109
NC1=NC(=O)S/C1=C\c1ccc(-c2nc3ccccc3s2)o1	none
CSc1ccc(-c2noc(-c3c(O)c4ccccc4[nH]c3=O)n2)cc1	none
O=C(O)c1ccc(C2CCN(CC(=O)N3CCCCCC3)C2)cc1 (centres undefined)	none
CCOC(=O)c1[nH]ncc1-c1ccc(Cl)cc1Cl	Tg IFNy HTS -95
COc1ccc(CCn2c(C3CC3)n[nH]c2=O)cc1	none
CCNC(=O)c1sc2cc(C)ccc2c1Cl	none
C[C@H](CO)N1C[C@H](C)[C@H](CN(C)Cc2ccncc2)OCCCC[C@H](C)Oc2ccc(NS(=O)(=O)c3ccc(Cl)cc3)cc2C1=O	none
CC(C)Cc1cc(C(=O)N2CCCC2c2cc(C(C)C)on2)n(C)n1 (centres undefined)	none
O=C(Cc1ccccc1)Nc1cccc(NC(=O)c2ccnnc2)c1	none
Cc1nn(Cc2nc(-c3ccc(NC(=O)c4ccccc4F)cc3)oc2C)c(C)c1C	none
Cc1cccc(N2CCN(C(=O)c3ccc(-c4csc(C5CC5)n4)cc3)CC2)c1C	none
O=C(c1cccc2nccnc12)N1CC(c2ccncc2)C1	none
CCc1ccc(NC(=O)CN2C(=O)CCc3cc(S(=O)(=O)N4CCCCC4)ccc32)cc1	Tg IFNy HTS -97.3
O=S(=O)(c1ccc(F)cc1)N1C[C@@H]2OCCN(c3ncc(F)cn3)[C@H]2C1	none
CCN1c2cc(C)ccc2-n2cccc2C12CCN(S(=O)(=O)Cc1ccccc1)CC2	none
NCCc1cc(N2CCCC(c3ccccc3)CC2)ncn1 (centres undefined)	none
CCCCOC(=O)c1ccc(NC(=O)Nc2ccc(Cl)c(Cl)c2)cc1	none
COc1ccc2nc(NC(=O)CN3C(=O)CCc4cc(Br)ccc43)sc2c1	none
COc1ccc(-n2nc3ccc(NC(=S)NC(=O)c4cccs4)cc3n2)cc1	none
Cc1noc(C)c1CC(=O)Nc1nnc(CCOc2ccc(Cl)cc2)s1	none
Clc1cccc(Cl)c1Cn1ccnc1	none
CCOC(=O)c1nc(N(Cc2cccs2)C2CCCC2)c2ccccc2n1	Tg IFNy HTS -75.7
CC(c1nccs1)N(C)C(=O)c1ccc(CSc2ncn[nH]2)o1 (centres undefined)	none
COC(=O)c1ccccc1NC(=O)COc1nc(C)nc2ccccc12	none
CCn1c(CC2CCN(Cc3ccc(C4CCCCO4)o3)CC2)n[nH]c1=O (centres undefined)	none
CSc1cccc(NC(=O)Cn2c(=O)cc(C(=O)N3CCc4ccccc4C3)c3ccccc32)c1	none
COCCO[C@@H]1CCN(C(=O)c2cccs2)[C@H]1Cc1ccccc1	none
c1ccc(CNc2ncc(CN3CCC4(CCOCC4)CC3)cn2)cc1	none
CS(=O)(=O)N1CCC2(CC1)CN(c1cccnc1)C(=O)CO2	none
Cc1ccc(-c2coc(-c3ccc(NC(=O)Nc4cc(F)ccc4F)cc3)n2)cc1	none
COc1ccc(S(=O)(=O)Nc2ccc3c(c2)C(=O)N([C@@H](C)CO)C[C@@H](C)[C@@H](CN(C)C(=O)Nc2c(C)noc2C)OCCCC[C@H](C)O3)cc1	Tg IFNy HTS -78
COc1ccc(NC(=O)N2C[C@@H]3N[C@H](C2)C3c2ccc(-c3ccncc3)cc2)cc1 (some centres undefined)	none
CCN1c2cc(C)ccc2-n2cccc2C12CCN(C(=O)Nc1cc(Cl)c(OC)cc1OC)CC2	none
CN(C)CCn1c2c(ccc1=O)CCN(Cc1cccs1)CC2	none
CCCCOc1ccc(C(=O)CCN(CC)CC)cc1	none
CC(C)c1ccc(NC(=O)Cn2c(=O)ccc3cc(S(=O)(=O)N4CCCC4)ccc32)cc1	Tg IFNy HTS -78
Cc1ccc(S(=O)(=O)N(C)C[C@H]2OCCCC[C@H](C)Oc3ccc(NC(=O)c4ccncc4)cc3C(=O)N([C@@H](C)CO)C[C@@H]2C)cc1	Tg IFNy HTS -97.8
Cc1ccccc1C(=O)NCCc1sc(-c2ccc(Cl)cc2)nc1C	none
Cc1cccc(-c2ccc(C3[C@@H]4CN(C(=O)c5ccncc5)C[C@H]3N4)cc2)c1 (some centres undefined)	none
CCOC(=O)c1[nH]c2cc(Cl)cc(Cl)c2c1CCC(=O)O	none
CCn1c(CC2CCN(C(=O)CCN3CCCCO3)CC2)nn(C)c1=O	none
CCOc1ccc(NC(=O)N2CCC3(CC2)c2cccn2-c2ccc(C)cc2N3CC)cc1	none
Cn1cc(NC(=O)CN2CCCCC2CCN2CCOCC2)cn1 (centres undefined)	none
CCCSCCCNc1nc(-c2nnc(-c3ccccc3)o2)nc2ccccc12	Tg IFNy HTS -92
O=C(NCCN1CCCCCC1)c1nc(-c2ccc(Cl)cc2)n2c1CCCCC2	none
CCc1cc(=O)oc2cc(OCC=C(C)C)ccc12	none
CC(=O)N1[C@H](CN2CCCC2)C[C@H]2CN(C(=O)c3ccco3)CC[C@H]21	none
CCc1cc(C(=O)Nc2ccc3c(c2)N(S(C)(=O)=O)CCC3)c2c(C)noc2n1	none
NC1CCc2nc3ccccc3c(=O)n2C1c1ccsc1 (centres undefined)	none
CCCSCCCNC(=O)c1nc(Nc2ccc(F)cc2)c2ccccc2n1	none
